Assay results from PubChem BioAssay AID1345082 (National Center for Advancing Translational Sciences (NCATS), 2018).
About 4,000 (4.3%) of roughly 94,000 compounds were called active. Inconclusive results (about 29%) are left out. Many of the other results were omitted from the sample, so actives are more common in it than they were. Unmarked numbers belong to inactive results. Calls come from the whole dose curve; as a rule, active = well fitted inhibition curve with a large enough effect; inconclusive = small, poorly fitted or top-dose-only effect; inactive = no such curve, though single readings can be large or run the other way.

Experiment: Cytotoxic Profiling in NIH 3T3 Cell Line of Diverse Libraries Using Quantitative High-Throughput Screening; note: nearly all actives have a fitted effect of over 55% in size
Details: NIH 3T3 viability, CellTiter-Glo ATP luminescence, 48-72 h; series mostly up to 96.7 µM; activity change, negative = cytotoxicity: at the top concentration
Summary of the method: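 Viability of NIH 3T3 cells after 48 or 72 hr compound treatment at 37 °C was assessed by CellTiter-Glo, with luminescence imaged following a 10 min room-temperature step.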
% is set by controls: 0 for no effect and ±100 for the full control effect; potency is the fitted concentration of half-maximal effect.

| SMILES | activity change, negative = cytotoxicity | outcome | Potency |
| --- | --- | --- | --- |
| CCOc1ccc(NC(=O)C2CN(S(C)(=O)=O)CC23CCCCC3)cc1 (stereo not drawn) | -6.07% |  |  |
| COc1ccc(C(=O)Nc2cccc(-c3nnc4n3CCCC4)c2)cc1 | -23.6% |  |  |
| CCOc1ccccc1CN1CCc2nc(N3CCN(C)CC3)[nH]c(=O)c2CC1 | -20.9% |  |  |
| CCNc1cc(N2CCC(CCC(=O)Nc3ccc(C)cc3C)CC2)ncn1 | -28% |  |  |
| O=C(CC1COCCN1)N1CCC(OCc2cccnc2)CC1 (stereo not drawn) | -4.09% |  |  |
| Oc1ccccc1CN1CCOC[C@H]1c1ncc(-c2ccc(C(F)(F)F)cc2)[nH]1 |  |  | 50.1 µM (active) |
| O=C1CO[C@H]2CN(C3CCC3)C[C@H]2N1Cc1ccc(OC(F)(F)F)cc1 |  |  | 89.1 µM (active) |
| N#Cc1cccc(CN2CCc3nc(N4CCc5ccccc5C4)[nH]c(=O)c3CC2)c1 |  | inactive |  |
| Cn1ncc2c(C(=O)NCC(F)(F)F)cc(-c3ccccc3F)nc21 | -34.4% [at 138 µM] |  |  |
| COCC(=O)NC[C@@H]1C=C(C)[C@H](CC(=O)Nc2ccccn2)C[C@H]1C(C)C | -17% [at 138 µM] |  |  |
| O=C(NCC1CCN(c2cc(-c3ccc(Cl)cc3)[nH]n2)CC1)c1ccc2nc[nH]c2c1 |  |  | 35.5 µM (active) |
| O=C1NCc2ccccc2CC12CCN(Cc1ccc(CO)o1)C2 (stereo not drawn) | -2.07% |  |  |
| CCNC(=O)O[C@@H]1CO[C@H]2[C@@H]1OC[C@@H]2NC(=S)Nc1cccc2ccccc12 |  |  | 79.4 µM (active) |
| COc1ccc(O[C@H]2COCCN(Cc3nccn3C)C2)cc1 | -12.7% [at 138 µM] |  |  |
| CN1CCN([C@H]2CCN(C(=O)Cc3cccc(O)c3)C[C@H]2CCCO)CC1 | 2.88% |  |  |
| Cc1noc([C@H]2CCN(Cc3ccccc3F)C[C@H]2NC(=O)C2CC2)n1 | -6.62% |  |  |
| Cn1nc(C2CCN(C(=O)c3cccc(Cl)c3)CC2)[nH]c1=O | -6.82% [at 138 µM] |  |  |
| Cc1cc(C)cc(-c2ccc(CN3CCCC(NC(=O)c4ccccc4)C3)cc2)c1 (stereo not drawn) |  |  | 22.4 µM (active) |
| O=C(NC1CCC(n2cc(C(=O)N3CCCC3)nn2)CC1)C(c1ccccc1)C1CCCC1 (stereo not drawn) | -0.0895% |  |  |
| CC(C)Nc1ncc(C(=O)NC2CCCN(CCc3ccccc3)C2)cn1 (stereo not drawn) | -6.8% |  |  |
| CN1C(=O)CC[C@]2(C(=O)NCC3CCCCC3)CCCC[C@@H]12 | -6.67% |  |  |
| CNC(=O)[C@H]1C[C@H](Oc2cccnc2)CN1C(=O)c1ccccc1 | -6.57% |  |  |
| COCCC1(NC(=O)c2ccccc2)CCN(Cc2ccc(F)cc2F)CC1 | -5.71% |  |  |
| O=C(C1CCCC1)N1C[C@@H](CO)[C@H](c2ccncc2)C1 | 2.17% |  |  |

| SMILES | activity change, negative = cytotoxicity | outcome | Potency |
| --- | --- | --- | --- |
| O=C(c1ccco1)N1Cc2[nH]cnc2C[C@H]1c1nc(-c2ccncc2)no1 |  | inactive |  |
| CCOc1ncccc1CNC(=O)c1cc(S(N)(=O)=O)ccc1F | -29.4% |  |  |
| Cc1noc(C)c1CC(=O)N1CCC(c2n[nH]c(=O)n2Cc2ccc(F)cc2)CC1 | -5.74% |  |  |
| COC[C@H]1NC(=O)CC[C@H]1C(=O)NCc1cccc(C(F)(F)F)c1 | -13.8% |  |  |
| Cc1noc(C2CC3(CCN(C(=O)c4sc(C)nc4C)CC3)CN2C)n1 (stereo not drawn) | -22.6% |  |  |
| CC(=O)NC(C)c1nnc2n1CCN([S+](=O)([O-])c1ccccc1)C2 (stereo not drawn) | -19% |  |  |
| CC(=O)N1CCN(C(=O)c2ccc3nc(-c4ccncc4)oc3c2)CC1 | -10% |  |  |
| CC(C)c1ccccc1NC(=O)Cn1cccc1-c1nc(-c2ccccc2)no1 | 0.152% |  |  |
| CC#CCN1C(=O)NC(CCc2ccccc2)(C2CCN(Cc3ccccc3-c3ccco3)CC2)C1=O (stereo not drawn) | -25.6% |  |  |
| Cc1nc(N2CCC(NC(=O)c3cnccn3)CC2)cc(C(F)(F)F)n1 | -1.41% |  |  |
| O=C(CCc1conc1-c1ccccc1F)NCc1cccc(Cl)c1 | -26.3% |  |  |
| Cc1ccc(-c2ccccc2CN2CCN([S+](=O)([O-])c3cccc(C(F)(F)F)c3)CC2)cc1Cl | -40.4% |  |  |
| CCOCCNC(=O)C1CCCCN1Cc1ccc(-c2cc(F)ccc2OC)cc1 (stereo not drawn) |  |  | 39.8 µM (active) |
| O=C1CC(c2ccccc2)N(C(=O)CNC(=O)NCc2ccc(F)cc2)CCCCCN1 (stereo not drawn) | -6.97% |  |  |
| COc1ccccc1Oc1ncccc1CNC(=O)c1ccc2n[nH]nc2c1 | -16% |  |  |
| COc1ccc(CN[C@@H]2CCC[C@@H](C(=O)NCc3cc(C)on3)CC(=O)N(C)C2)cn1 |  | inactive [at 174 µM] |  |
| COC(=O)[C@@H]1Cc2c([nH]c3ccccc23)[C@H]2C[C@H](NCCNC(C)=O)C[C@@H](c3ccc(C)cc3)N21 |  |  | 25.1 µM (active) |
| COc1ccc(CNC(=O)Cc2c[nH]c3ncc(-c4ccccc4)cc23)cc1OC |  |  | 39.8 µM (active) |
| COc1cccc2c1CCN=C2C[C@H]1CN(C(=O)C(C)(C)C)CC[C@H]1CC(=O)O | -20.9% [at 174 µM] |  |  |
| COc1ccc2[nH]cc(CCNC(=O)CC3=C4CCCCC4N(C)C3=O)c2c1 (stereo not drawn) | -14.7% |  |  |
| CCN1CC(C(=O)NCC2(c3ccccc3F)CCCC2)CC1=O (stereo not drawn) | -19.2% |  |  |
| Cc1ccccc1S(=O)(=O)N1CCC2(CC1)CC(OCC1CC1)CCO2 (stereo not drawn) | -19.2% |  |  |
| CC(C)(C)c1coc([C@@H]2COCCN2Cc2ccc(F)cc2)n1 | -18.2% [at 138 µM] |  |  |
| CCn1cc(CN2CCCCCNC(=O)[C@@H]3CCC[C@@H]32)cn1 | -2.66% |  |  |

| SMILES | activity change, negative = cytotoxicity | outcome | Potency |
| --- | --- | --- | --- |
| Cc1cc(=O)n(CC(=O)NCCc2ccc(Cl)cc2)c(N2CCc3ccccc3C2)n1 |  |  | 25.1 µM (active) |
| O=C(NCC(F)F)[C@@H]1CCCN1c1nccc(Nc2ccccc2Cl)n1 | -20.9% |  |  |
| COc1cccc(C(=O)N2CCC(c3nn(-c4ccccc4)c(=O)[nH]3)CC2)c1 | -22.9% |  |  |
| CC1=C[C@@H](CNC(=O)CC2(CC(=O)O)CCCC2)[C@H](C(C)C)C[C@H]1Cc1nc2c(C)cccc2[nH]1 | -4.68% |  |  |
| CCn1ccc(C(=O)N2C[C@@H]3CCCN4CCC[C@@H]([C@H]34)[C@H]2CCCC(=O)Nc2ccccc2)n1 | 1.62% |  |  |
| O=C(NCC1CCOCC1)C1COc2ccccc2O1 (stereo not drawn) | 0.377% |  |  |
| C=CCN(C)C(=O)C[C@@H]1c2nc(NC(=O)c3ccc(C(C)(C)C)cc3)sc2C[C@@H]2[C@](C)(CO)[C@H](O)CC[C@]21C |  |  | 28.2 µM (active) |
| O=C(c1ccccc1F)N1CCCC2(C1)C(=NC1CCCCC1)NC(=O)N2c1cc(F)cc(F)c1 (stereo not drawn) | 4.34% |  |  |
| Cc1nn(-c2ccc(C(C)C)cc2)c(C)c1[C@@H]1C=C[C@@H](NC(=O)Nc2ccccc2)C1 |  |  | 50.1 µM (active) |
| O=C1CCN(C(=O)Cc2c[nH]c3ccccc23)CCCCCCN1 |  | inactive |  |
| CC1=C[C@@H](CNC2CC2)[C@H](C(C)C)C[C@H]1Cc1nnc(-c2ccc(C)cc2)o1 |  |  | 39.8 µM (active) |
| Cc1noc(C2CC3(CCN(C(=O)c4cccnc4C)CC3)CN2C)n1 (stereo not drawn) | 1.03% |  |  |
| COc1ccc(Nc2ccnc(N3CCC(C(=O)N4CCN(C(C)=O)CC4)CC3)n2)cc1 | -9.35% |  |  |
| Cc1cc(=O)n(CC(=O)Nc2cccc(Cl)c2C)c(N2CCc3ccccc3C2)n1 | 2.06% |  |  |
| CC(=O)N1CCCN(C(=O)C2CCCCN2Cc2ccc(-c3ccsc3)cc2)CC1 (stereo not drawn) | -22.7% |  |  |
| Cc1ccc(C(=O)NC2CCN(c3ccc4nnc(C)n4n3)C2)cc1 (stereo not drawn) | -24.8% [at 138 µM] |  |  |
| Cc1ccc(C)c(NC(=O)C2CC(=O)N(c3n[nH]c4cc(Br)ccc34)C2)c1 (stereo not drawn) | -8.49% |  |  |
| N#Cc1ccc(CN2CCc3nc(C(=O)N4CCOCC4)oc3CC2)cc1 | -23.4% [at 138 µM] |  |  |
| COc1ccc(C(=O)N2CCCC(C(=O)N3CCCC(c4nc5ccncc5[nH]4)C3)C2)cc1 (stereo not drawn) | -24% |  |  |
| CCCN1CC(Oc2ccc(-c3noc(C4CC4)n3)cc2)C1 | -8.55% |  |  |
| COc1ccc(C(=O)N2CCC(C(=O)N3CCC(N4CCOCC4=O)CC3)CC2)cc1 | -10.2% |  |  |
| Cc1noc(C)c1[S+](=O)([O-])N1CCn2c(nnc2-c2ccccc2)C1 | -32.3% |  |  |
| CCN1C(=O)C2CC3(CCN(C(=O)c4cc5ccccc5[nH]4)CC3)CN2C1=O (stereo not drawn) | -24.2% |  |  |
| Cc1ccc(-c2noc([C@@H]3Cc4nc[nH]c4CN3Cc3cccc(C#N)c3)n2)cc1 |  |  | 100 µM (active) |

| SMILES | activity change, negative = cytotoxicity | outcome | Potency |
| --- | --- | --- | --- |
| COc1cncc(-c2cccc(COc3ccc4c(cnn4CC[S+](C)(=O)[O-])c3)c2)c1 |  |  | 56.2 µM (active) |
| COc1ccc(-c2cccc(C(=O)N3CCN(C(=O)c4ccc(Cl)nc4)CC3)c2)nn1 | -9.4% |  |  |
| CC(C)NC(=O)C(C)[C@@H]1CC[C@@]2(C)CC[C@H](N[S+](C)(=O)[O-])[C@@H](C)[C@@H]2[C@H]1O (stereo partly drawn) | -26.4% [at 138 µM] |  |  |
| O=C(C1CCN(Cc2ccccc2-c2ccccc2F)CC1)N1CCC(c2ccccc2)CC1 |  |  | 31.6 µM (active) |
| CC(=O)N1CCC[C@@H]1C(=O)N1CCC(N2CCOC2=O)CC1 | -12.4% [at 138 µM] |  |  |
| CCN1CCN(CCNC(=O)C2Cn3cccc3C(=O)N2Cc2cccnc2)CC1 (stereo not drawn) | -3.23% |  |  |
| CCn1ncc(N2CCCC(CC(=O)NCc3cccnc3)C2)cc1=O (stereo not drawn) | 4.64% |  |  |
| CC(C)CNC(=O)C1CCCN(c2nccc(Nc3ccccc3F)n2)C1 (stereo not drawn) |  |  | 44.7 µM (active) |
| COCCOCc1nc(C2CCN(C(=O)c3ccncc3)CC2)no1 | -9.28% |  |  |
| CN(Cc1cccc(C(F)(F)F)c1)Cc1cccc(C(F)(F)F)c1 | -4.01% |  |  |
| CC(C)C(=O)N1CCC(OC2CCN(Cc3ccccc3)CC2)CC1 | -29.4% |  |  |
| OC1(CN2CCC(CCn3cccn3)CC2)CNCCOC1 (stereo not drawn) | -1.98% |  |  |
| CN1C(=O)CC[C@]2(C(=O)NCc3ccc4c(c3)OCO4)CCCC[C@@H]12 | -2.74% |  |  |
| O=C(NC1CCCCC1)N1CCCC(Cn2c(C3CC3)nc3cccnc32)C1 (stereo not drawn) |  | inactive |  |
| O=[S+]([O-])(c1cccc(C(F)(F)F)c1)N1CCC2(CCN(CCc3ccccc3)c3ccccc3O2)CC1 | -24.8% |  |  |
| CN1CCC(N2CC[C@H](c3nc4ccccc4s3)C2)CC1 |  |  | 35.5 µM (active) |
| O=C(CSc1ccncc1)N1CCCC(O)(CN2CCCC2)C1 (stereo not drawn) | 1.99% |  |  |
| CN1C[C@@H](NC(=O)c2ccc(C#N)cc2)C[C@H]1c1nc(-c2ccc(OC(F)(F)F)cc2)no1 |  |  | 39.8 µM (active) |
| C[C@]1(CO)[C@H]2Cc3sc(NC(=O)C4CCC4)nc3[C@@H](CC(=O)N3CCCCC3)[C@]2(C)CC[C@H]1O | -20.3% |  |  |
| COC(=O)[C@@H]1C[C@H](NC(=O)c2cc(OC)nc(OC)n2)CN1C | 2.76% |  |  |
| CCNC(=O)[C@@H]1C[C@@H](NC(=O)c2csc(C)c2CC)CN1C1CCCC1 | -28.1% |  |  |
